A selection: hits, their analogues and other compounds. The true share with any hit is near 1.9%.
USP2a block: USP2a (human) protease inhibition | AID 463254 | 0.01% of 330,000 active | O75604 | Potency, µM (top dose mostly 38.3 µM), for inactives: at the highest dose activity change, negative = inhibition, most hits filed as inhibitors | USP2 core, Ub-CHOP2 coupled fluorogenic reporter, 485/531;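 note: potency is the fitted concentration of half-maximal effect; plate controls were DMSO wells for no effect and full inhibition by NEM control for full effect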
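Deubiquitinase activity read as fluorescence (485/531 nm) after Ub-CHOP2 cleavage activates the enterokinase reporter on its substrate; USP2 core 10nM, Ub-CHOP2 and substrate 25nM each, 30min compound preincubation then 60min RT; data normalized to NEM, curves fitted.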
Pin1 inh: inhibitors of human Pin1 | Pin1 FP peptide displacement, HiFluor488, 10 min | Potency, µM (doses to about 115 µM), inactives show top-dose activity, negative = inhibition, hits mostly inhibitors | 0.009% of 390,000 active | AID 504891; active = well fitted inhibition curve with a large enough effect in the polarisation, with a control signal flat, not every such curve was filed as active; inconclusive = small, poorly fitted or top-dose-only effect, or effect the other way, or a change in a side signal; inactive = no such curve, though single readings can be large or run the other way; the % refers to the polarisation; note: potency is the fitted concentration of half-maximal effect; % is set by controls: 0 for no effect and ±100 for the full control effect
Integrin act MD: activators of alpha7 integrin expression for muscular dystrophy; alpha7betagal myoblasts, beta-gal FDG fluorescence, 48 h; Potency, µM (titrated, usually from 38.3 µM), for the others: at the top dose activation, actives largely listed as activators; 0.064% of 350,000 active; AID 624291;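 note: potency is the fitted concentration of half-maximal effect; 100% = response of the positive control SU9516; nearly all actives have a fitted effect of over 60% in size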
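alpha7betagal+/- myoblasts (passage 13, 250/well) treated 48 h at 37C with compounds at 1:260 dilution of DMSO stock. Lysed, then beta-galactosidase activity read as FDG fluorescence (ex 480/em 540) after 30 min, with pre-read for autofluorescence.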
PKM2 act: PKM2 (human) enzyme activation; P14618; purified PKM2, Kinase-Glo ATP luminescence, activation; response scale: 0% is enzyme alone, no compound; Potency, µM (top dose mostly 57.5 µM), without a hit: at the top dose activation, usual class: activators; 0.34% of 260,000 active; note: potency is the fitted concentration of half-maximal effect; % is set by controls: 0 for no effect and ±100 for the full control effect; nearly all actives have a fitted effect of over 55% in size
Target sequence (P14618 whole entry, looked up): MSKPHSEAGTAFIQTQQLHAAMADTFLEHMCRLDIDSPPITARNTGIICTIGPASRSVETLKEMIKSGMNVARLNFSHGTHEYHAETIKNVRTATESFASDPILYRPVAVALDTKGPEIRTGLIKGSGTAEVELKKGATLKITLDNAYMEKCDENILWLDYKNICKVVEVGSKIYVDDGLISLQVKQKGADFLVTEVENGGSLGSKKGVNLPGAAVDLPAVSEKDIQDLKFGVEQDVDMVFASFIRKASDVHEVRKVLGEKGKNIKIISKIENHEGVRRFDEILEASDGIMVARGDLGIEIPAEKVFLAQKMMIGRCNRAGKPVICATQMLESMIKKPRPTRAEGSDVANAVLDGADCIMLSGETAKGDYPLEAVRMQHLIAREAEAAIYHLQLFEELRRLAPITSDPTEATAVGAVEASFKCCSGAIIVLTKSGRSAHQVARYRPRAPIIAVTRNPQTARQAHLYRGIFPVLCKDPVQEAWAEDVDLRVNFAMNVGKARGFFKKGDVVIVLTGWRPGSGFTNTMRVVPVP
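Kinase-Glo luminescence reports ATP generated from ADP (0.1 mM) and PEP (0.5 mM) by purified hPK-M2 after 1 h at room temperature, pH 7.2 imidazole buffer; intermediate enzyme activity allows detecting inhibitors and activators.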
ClpP mod: qHTS Assay for Activators of ClpP. ATP-dependent Clp protease proteolytic subunit (Bacillus subtilis (strain 168)), P80244. purified B. subtilis ClpP, FRET peptide cleavage, 20 min. Potency, µM (titrated, usually from 57.5 µM), without a hit: top-dose activity change, negative = active. 1.9% of 340,000 active. AID 651965, 2013; active = well fitted falling curve with a large enough effect; inconclusive = small, poorly fitted or top-dose-only effect; inactive = no such curve, though single readings can be large or run the other way; note: potency is the fitted concentration of half-maximal effect; the source files actives as falling curves though it sought activators and does not explain the sign; nearly all actives have a fitted effect of over 65% in size
Target sequence (P80244 whole entry, looked up): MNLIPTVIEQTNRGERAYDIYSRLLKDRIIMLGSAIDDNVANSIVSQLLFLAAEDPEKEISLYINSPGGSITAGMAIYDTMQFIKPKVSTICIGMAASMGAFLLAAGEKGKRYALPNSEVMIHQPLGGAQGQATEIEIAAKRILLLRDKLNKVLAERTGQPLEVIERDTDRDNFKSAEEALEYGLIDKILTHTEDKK
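Purified B. subtilis ClpP, 10 microg/mL final in Tris/HCl pH8 with KCl, BSA, glycerol and Tween-20, cleaved an Abz/nitrotyrosine-quenched decapeptide. Fluorescence (ex 320, em 430) was read at 0 and 20 min at room temperature. Delta was normalized to 5.8 microM ADEP and DMSO/no-enzyme controls.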
IL2 activator: activators of IL-2 | IL-2 activation reporter assay, cell-based qHTS; stimulated with anti-CD3/CD4/CD28 beads; in transgenic mouse T cells | activation, % (series mostly up to about 46 µM) | 0.065% of 360,000 active | AID 652025; in the data active = activation above about 50%; inconclusive = mostly about 30% to 49%; note: 0% is about no effect
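EGFP and DsRed fluorescence is measured by plate cytometry in unstimulated transgenic mouse T cells exposed to compound for 60 minutes, then stimulated 18 hours at 37 degrees C with anti-CD3/anti-CD4 beads plus anti-CD28.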
* = called active by the depositor; ? = inconclusive; / = not tested or not shown; [ ] = dose if it differs, or a comment. Unless noted, calls come from the whole dose curve; as a rule, active = well fitted curve in the direction sought with a large enough effect; inconclusive = small, poorly fitted or top-dose-only effect, or another doubt; inactive = no such curve, though single readings can be large; an effect the other way counts as inactive or inconclusive.

SMILES | USP2a block | Pin1 inh | Integrin act MD | PKM2 act | ClpP mod | IL2 activator
COc1ccc(N2C(=O)CC(Sc3nnc(-c4ccccc4)o3)C2=O)cc1 (stereo unspecified) | 2.9% | 1.1% | -71.4% | 20µM* | 19.5% | -1.4
CN(C)CCNC(=O)c1cc2ccccc2oc1=O | 1.4% | -4.1% | 12.3% | -19.0% | 28.2µM* | 0.3
COc1ccc(N2CCN(C(=O)c3ccccc3NS(=O)(=O)c3ccc(C)cc3)CC2)cc1 | 3.6% | 3.1% | ? | -2.5% | 12.6µM* | -3.8
Cc1cc(F)ccc1S(=O)(=O)Nc1ccccc1C(=O)Nc1ncn[nH]1 | 5.8% | -1.1% | 39.6% | 5.5% | 31.6µM* | 0.0
O=S(=O)(c1ccc(Br)cc1)N1CCN(c2nc(-c3cccs3)nc3ccccc23)CC1 | / | -2.8% | / | / | ? | /
O=C(CN1CCN(c2cccc(Cl)c2)CC1)N1CCCC1 | 0.3% | 3.0% | -24.3% | -8.7% | 0.1% | 2.4
COC(=O)CC1c2ccccc2C=C(/C=C/c2ccc3c(c2)OCO3)N1C(=O)OC (stereo unspecified) | / | / | / | -1.1%[11.5 µM] | / | /
COC(=O)C1=C[C@@H](C(=O)OC)C2C3=C(C(=O)[C@]2(CC(C)C)NC(=O)c2ccccc2)[C@H](C)n2c(=O)n(C)c(=O)n2[C@@H]3C1 (stereo partly specified) | / | -11.2% | / | / | / | /
Cn1c(=O)n(C)c2cc(NC(=O)c3ccccc3[N+](=O)[O-])c(Br)cc21 | 0.0% | 3.7% | -21.4% | 7.94µM* | / | 0.3
CCOC(=O)C(NC(C)=O)(Nc1ccc(F)cc1)C(F)(F)F (stereo unspecified) | 0.8% | 0.9% | 5.1% | -1.1% | 20µM* | -2.0
O=C(OCc1nc2ccccc2s1)C1CCN(S(=O)(=O)c2cccs2)CC1 | -1.4% | 18.4% | -19.3% | 8.91µM* | -2.2% | -0.9
CCC[N+](C)(C)c1ccc(/C=C/c2ccncc2)cc1 | / | / | / | / | 1.6% | /
O=C(COC(=O)Cc1c(Cl)cccc1Cl)NCC1CCCO1 (stereo unspecified) | 3.8% | 0.3% | -6.1% | -3.4% | 25.1µM* | -0.3
CCCCCCCCOc1ccc(C2OC34CCCCC3C(C#N)(C#N)C2(C#N)C(=N)O4)cc1 (stereo unspecified) | 14.8% | ? | -6.2% | 1.1% | 20µM* | 5.0
COc1ccc(NS(=O)(=O)c2ccc(NC(C)=O)cc2)c(OC)c1 | 3.7% | 0.5% | 12.2% | -0.8% | / | 2.3
CCCC[C@H]1C2=C3[C@@H](CC(C(=O)OC)=C[C@@H](C(=O)OC)[C@H]3C(C)(C)C2=O)n2c(=O)n(C)c(=O)n21 | / | -9.3% | / | / | / | /
COc1cccc(NS(=O)(=O)c2ccc3c(c2)CCN3C(C)=O)c1 | -1.6% | 1.9% | -18.4% | / | -0.6% | -4.1
CN1C(=O)CC2(C=CC(=O)C=C2OC(=O)c2ccccc2)c2ccccc21 (stereo unspecified) | / | -1.1% | / | / | / | /
CCn1cc(S(=O)(=O)c2ccccc2)c(=O)c2cc(F)c(N3CCN(c4ccccc4)CC3)cc21 | / | 5.0% | / | / | ? | /
O=S1(=O)N=C(Sc2ccc3c(c2)OCCO3)c2ccccc21 | / | -8.2% | / | / | / | /
COc1ccc(S(=O)(=O)Nc2cc3c(cc2NCc2ccccc2)n(C)c(=O)n3C)cc1OC | / | 3.6% | / | / | 50.7% | /
O=S(=O)(c1ccc2c(c1)OCCO2)N1CCN(S(=O)(=O)c2ccccc2Cl)CC1 | / | -15.4% | / | / | / | /
CN(C)c1ccc(/C=C/c2ccnc3c(Cl)ccc(Cl)c23)cc1 | / | / | / | / | -3.4% | /
COc1ccc(-c2nc(C#N)c(N3CCN(c4ccccc4)CC3)o2)cc1 | 7.8% | 9.6% | -4.5% | -9.4% | 4.6% | -2.5
O=C(Nc1ccc(/C=C/c2nc3ccccc3o2)cc1)c1cccc(C(F)(F)F)c1 | 1.9% | 5.0% | -18.2% | -0.3% | 15.8µM* | 0.2
SMILES | USP2a block | Pin1 inh | Integrin act MD | PKM2 act | ClpP mod | IL2 activator
CCOc1ccc(CNC(=O)c2cnc3sc(N(CC)CC)nn3c2=O)cc1OC | / | 2.9% | / | / | 31.6µM* | /
c1cc(-c2cccs2)nc(-c2cccs2)c1 | 0.8% | 4.0% | -1.7% | -2.5% | / | -1.0
CCN1CCN(C(=O)c2ccc3nc(-c4ccccc4)c(-c4ccccc4)nc3c2)CC1 | 1.6% | -0.7% | -18.6% | 9.0% | 15.8µM* | -0.4
COc1cccc(-c2cnc(NCc3ccccc3Cl)n2C)c1 | / | -3.2% | / | / | -25.7% | /
COc1ccc(-c2nnc(SCC(=O)Nc3nc4ccccc4s3)n2C)cc1 | -0.4% | 0.4% | -15.7% | 0.0% | -1.4% | 0.3
CNc1c(Br)cc(/C=C2\C=Cc3ccccc32)cc1Br | / | / | / | / | 1.0% | /
COc1ccc(C2C3=C(CC(C)(C)CC3=O)Nc3n[nH]c(C)c32)cc1 (stereo unspecified) | 1.8% | 1.2% | -45.1% | 15.2% | 35.5µM* | -0.2
CCCCC(=O)NC(Nc1cc(C)ccn1)(C(=O)OCC)C(F)(F)F (stereo unspecified) | 0.8% | 0.3% | 21.3% | 0.1% | 25.1µM* | 0.3
CCCCn1c(N)c(N(CCC(C)C)C(=O)c2ccccc2C)c(=O)[nH]c1=O | -1.1% | -7.4% | -6.5% | 0.5% | / | 1.3
CCCn1cc(S(=O)(=O)c2ccccc2)c(=O)c2cc(F)c(N3CCCC3)cc21 | / | 22.4% | / | / | -17.5% | /
OC(Cc1ccc2ccccc2n1)c1ccccc1 (stereo unspecified) | / | / | / | / | -0.8% | /
Oc1cccc(/C=N/c2c(-c3ccco3)nc3ccccn23)c1 | 3.2% | ? | -37.0% | 22.2% | 28.2µM* | 2.2
CN(C)S(=O)(=O)c1cccc(C(=O)Nc2ccc3c(c2)CCC3)c1 | 0.6% | -0.5% | 2.82µM* | / | -0.4% | -4.3
NCCCN(Cc1ccc(Cl)cc1)c1ccc(Br)cn1 | / | -1.4% | / | / | -5.1% | /
O=C(c1ccc(S(=O)(=O)c2ccccc2Cl)c([N+](=O)[O-])c1)N1CCN(Cc2ccccc2)CC1 | 0.8% | 6.2% | -10.9% | 11.2µM* | 0.9% | -0.3
O=C1CC(c2ccco2)Cc2[nH]c(=O)c(C(=O)Nc3ccccc3)cc21 (stereo unspecified) | / | / | / | / | -1.2% | /
Cc1ccc(Cl)cc1NC(=O)COC(=O)CCN1C(=O)C2CC=CCC2C1=O (stereo unspecified) | -6.1% | -0.1% | 0.0% | / | 25.1µM* | -3.6
COc1ccc2nc3oc(C(=O)N4CCC(C(N)=O)CC4)cc3cc2c1 | 0.7% | 6.2% | -21.9% | -12.5% | 28.2µM* | 0.8
CCOC(=O)c1cnc2c(C(F)(F)F)cccc2c1N1CCN(C)CC1 | 4.2% | -2.5% | -23.4% | / | / | 0.5
O=S(=O)(c1cccc(F)c1)N1CCN(c2ncnc3scc(-c4ccc(F)cc4)c23)CC1 | -2.0% | 42.6% | -11.6% | / | 25.1µM* | 0.6
Cc1ccc(-n2nc(CO)c(C(=O)NCc3cccnc3)n2)cc1C | / | 1.9% | / | / | 15.8µM* | /
Cc1ccc2nc(-c3ccc(NC(=O)COC(=O)c4ccc(Br)o4)cc3)sc2c1 | 4.1% | 25.9% | -7.5% | 1.3% | 8.91µM* | 3.1
O=c1c(-c2nnc(SCc3ccc(Cl)cc3Cl)o2)cccn1Cc1ccccc1 | 1.6% | 15.5% | -3.5% | -0.9% | 3.16µM* | -3.9
O=C(c1ccc(Cl)cc1)N1CCC(C(=O)N2CCCc3ccccc32)CC1 | 2.0% | -7.1% | 19.4% | / | 31.6µM* | 0.9
COc1cc2c(cc1NC(=O)Nc1ccccc1)oc1ccccc12 | -1.4% | -4.0% | -2.4% | 0.6% | 28.2µM* | 0.3
